Rows were chosen to be rich in hits. Some 27% of all compounds tested hit in one or more screens of this group.
CYP2C19 act: cytochrome P450 2C19 (human) activation; recombinant CYP2C19, luciferin-H EGE luminescence; stronger effect = higher value; 0 = fully inhibited enzyme, 1 = untreated enzyme; 96,000 tested, under 10 active; P33261; activation factor at 5 µM;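 active = activation factor of at least 2 at 5 µM in the primary screen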;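 also: 0 = wells with 2.5 mM tranylcypromine and 1 = vehicle-only wells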
CYP2C19 inh: inhibitors of human CYP2C19. P33261. CYP2C19 Supersomes, luciferin-H EGE luminescence, 30 min. inhibition, % at 5 µM. 96,000 compounds, 21% hits;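 active = CYP2C19 inhibition above a set limit at 5 µM in the primary screen, cut at about 50% in these data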;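 also: plate controls were negative control wells for no effect and 2.5 mM tranylcypromine positive control for full effect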
CYP2C9 inh: human CYP2C9 inhibition; P11712; CYP2C9 Supersomes, luciferin-H conversion, luminescence; inhibition, % at 5 µM; 96,000 compounds, 20% hits; AID 777;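 active = blocking of liver enzyme CYP2C9 beyond about 50% at 5 µM, limit read from the data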
Cav32 inh: blocks human Cav3.2 T-type calcium channel. O95180. 100,000 compounds, 4% hits. Cav3.2-expressing cells, Fluo-4 calcium fluorescence FDSS; stronger effect = lower value. B-score at 10 µM;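 active = single-dose well whose peak fluorescence ratio is a statistical outlier from its plate by either plate-standardised score or position-corrected B-score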
Target sequence (O95180 whole entry, looked up): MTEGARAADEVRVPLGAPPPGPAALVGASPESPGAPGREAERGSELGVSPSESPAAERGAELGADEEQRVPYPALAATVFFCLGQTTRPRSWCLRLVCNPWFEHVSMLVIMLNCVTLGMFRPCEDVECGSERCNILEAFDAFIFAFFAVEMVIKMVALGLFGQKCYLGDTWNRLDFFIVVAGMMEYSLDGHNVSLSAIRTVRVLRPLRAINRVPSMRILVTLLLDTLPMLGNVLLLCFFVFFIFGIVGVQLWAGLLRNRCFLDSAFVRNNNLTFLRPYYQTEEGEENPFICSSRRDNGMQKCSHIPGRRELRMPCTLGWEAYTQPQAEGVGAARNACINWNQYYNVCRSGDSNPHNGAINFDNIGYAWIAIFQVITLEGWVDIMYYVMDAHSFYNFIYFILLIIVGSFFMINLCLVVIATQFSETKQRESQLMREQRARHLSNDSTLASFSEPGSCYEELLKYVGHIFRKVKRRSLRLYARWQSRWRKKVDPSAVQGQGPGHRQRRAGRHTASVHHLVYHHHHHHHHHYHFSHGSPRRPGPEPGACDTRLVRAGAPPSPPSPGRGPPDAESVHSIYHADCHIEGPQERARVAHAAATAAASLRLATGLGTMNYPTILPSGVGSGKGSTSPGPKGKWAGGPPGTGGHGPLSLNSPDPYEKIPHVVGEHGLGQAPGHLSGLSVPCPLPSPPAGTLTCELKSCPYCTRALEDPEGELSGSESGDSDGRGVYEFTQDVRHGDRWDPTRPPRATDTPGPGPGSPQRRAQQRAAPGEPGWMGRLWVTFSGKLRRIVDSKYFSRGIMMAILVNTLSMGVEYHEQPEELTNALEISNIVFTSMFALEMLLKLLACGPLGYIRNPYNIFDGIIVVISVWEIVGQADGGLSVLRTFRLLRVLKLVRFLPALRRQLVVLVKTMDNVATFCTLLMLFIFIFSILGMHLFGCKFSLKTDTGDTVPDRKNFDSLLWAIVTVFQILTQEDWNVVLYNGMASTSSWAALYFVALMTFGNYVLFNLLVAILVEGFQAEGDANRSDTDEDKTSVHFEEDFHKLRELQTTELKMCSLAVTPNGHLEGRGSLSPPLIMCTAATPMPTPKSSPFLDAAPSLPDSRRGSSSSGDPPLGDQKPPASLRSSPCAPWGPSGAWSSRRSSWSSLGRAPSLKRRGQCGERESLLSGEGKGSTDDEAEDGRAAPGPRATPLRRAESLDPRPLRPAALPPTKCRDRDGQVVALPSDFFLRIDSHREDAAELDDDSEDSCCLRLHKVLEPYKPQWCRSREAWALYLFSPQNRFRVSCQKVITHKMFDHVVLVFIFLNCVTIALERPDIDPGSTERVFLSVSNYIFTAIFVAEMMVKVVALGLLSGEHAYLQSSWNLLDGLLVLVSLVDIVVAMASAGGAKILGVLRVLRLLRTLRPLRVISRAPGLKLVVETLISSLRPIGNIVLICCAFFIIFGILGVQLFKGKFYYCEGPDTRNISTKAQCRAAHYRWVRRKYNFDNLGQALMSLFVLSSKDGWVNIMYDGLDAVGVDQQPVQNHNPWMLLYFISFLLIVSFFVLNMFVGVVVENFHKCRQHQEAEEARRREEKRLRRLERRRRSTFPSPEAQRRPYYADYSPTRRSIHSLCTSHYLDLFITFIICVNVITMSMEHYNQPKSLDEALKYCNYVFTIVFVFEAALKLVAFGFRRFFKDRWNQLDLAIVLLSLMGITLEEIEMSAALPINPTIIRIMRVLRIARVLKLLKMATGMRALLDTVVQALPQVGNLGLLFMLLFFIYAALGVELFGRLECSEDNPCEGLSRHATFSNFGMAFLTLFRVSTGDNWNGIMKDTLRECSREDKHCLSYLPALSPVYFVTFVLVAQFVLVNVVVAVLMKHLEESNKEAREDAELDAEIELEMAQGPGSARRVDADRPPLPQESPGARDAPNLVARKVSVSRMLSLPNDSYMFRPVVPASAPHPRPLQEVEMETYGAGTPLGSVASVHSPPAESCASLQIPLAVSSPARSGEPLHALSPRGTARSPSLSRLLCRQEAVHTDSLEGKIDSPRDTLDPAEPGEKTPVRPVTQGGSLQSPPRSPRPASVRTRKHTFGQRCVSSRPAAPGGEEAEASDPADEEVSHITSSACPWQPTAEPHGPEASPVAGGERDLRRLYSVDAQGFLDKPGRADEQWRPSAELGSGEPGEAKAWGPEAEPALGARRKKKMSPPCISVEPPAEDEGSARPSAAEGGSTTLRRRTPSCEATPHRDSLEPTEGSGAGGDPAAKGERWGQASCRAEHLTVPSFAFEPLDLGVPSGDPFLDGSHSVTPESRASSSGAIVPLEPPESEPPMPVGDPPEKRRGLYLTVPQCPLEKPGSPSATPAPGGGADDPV
CYP2C9 act: CYP2C9 (human) activation. AID 1024. activation factor at 5 µM. 96,000 compounds, 1.4% hits. P11712. recombinant CYP2C9, luciferin-H conversion, luminescence; stronger effect = higher value; factor 1 = untreated enzyme, 0 = blocked;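 active = activation factor of 2 or more for CYP2C9 at a 5 µM dose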;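 also: 0 = sulfaphenazole-blocked wells and 1 = vehicle-only wells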
* hit, by the source's call; / = no result shown.

SMILES	CYP2C19 act	CYP2C19 inh	CYP2C9 inh	Cav32 inh	CYP2C9 act
CC(C)CNc1nnnc2c1sc1nc(N3CCOCC3)c3c(c12)CC(C)(C)SC3	0.7	34	81*	-1	0.2
C/C=C/Cn1c(Br)nc2c1c(=O)n(C)c(=O)n2C	1	0	4	-0.026	1
CCOC(=O)CNC(=O)CSc1nnc(Cn2cnc3ccccc32)n1C	1.1	-10	-3	-0.41	1
Cn1c(=O)c2ncn(CC(=O)Nc3cc(C(F)(F)F)ccc3N3CCOCC3)c2n(C)c1=O	0.6	41	57*	0.23	0.4
COc1ccc(OC)c(NC(=O)c2ccc(NC(C)=O)cc2)c1	1	-1	-162	-0.54	2.6*
O=C(Cn1cnc2c(oc3ccccc32)c1=O)c1ccccc1	1	4	28	0.06	0.7
CCCCn1c(=O)[nH]c(=O)c2c1nc(-c1ccncc1)n2CCOC	0.6	37	41	1.2	0.6
Cc1csc(N2CCCC2c2nc3cc(C(F)(F)F)ccc3n2CCOCCO)n1 (stereo unspecified)	/	/	/	0.43	/
CCN(CC)C(=O)c1cnn(-c2ccccc2)c1NC(=O)c1cccs1	/	/	/	0.56	/
COC(=O)CSC1=C(C#N)C(=O)NC(c2ccccc2)S1 (stereo unspecified)	0.4	58*	92*	-0.21	0.1
Cc1cc(C)nc(N2CCC(C(=O)Nc3nnc(C)s3)CC2)n1	1	0	27	/	0.7
Cc1ccc(N(CC(=O)NC2CC3CCC2C3)S(C)(=O)=O)cc1C (stereo unspecified)	0.3	73*	10	-0.63	0.9
O=C(NC1CCS(=O)(=O)C1)C1CCCCN1S(=O)(=O)c1ccc(Cl)cc1 (stereo unspecified)	0.8	21	91*	0.31	0.1
Cc1onc(-c2c(Cl)cccc2Cl)c1C(=O)NCCCN1CCOCC1	1.1	-9	1	0.38	1
CCOC(=O)Nc1ccccc1C(=O)N1CCOCC1	1	2	-5	1.3	1
COc1ccc(-c2nnc3sc(COc4ccccc4)nn23)cc1	0.6	36	26	-1.3	0.7
CCN(CC)C(=O)C1CC(c2ccc(OC)cc2)=NO1 (stereo unspecified)	0.9	9	5	-4.3*	1
COc1ccc(C2CC(C(F)(F)F)n3nc(CO)c(Cl)c3N2)cc1OC (stereo unspecified)	0.2	77*	98*	-0.41	0
CCOc1ccccc1NC(=O)Cc1coc2cc(C)ccc12	0.1	95*	90*	-3.2	0.1
N#CCCNCC1(c2ccccc2)CCCC1	0.8	16	0	0.88	1
O=C(CN1C(=O)c2ccccc2S1(=O)=O)N1CCc2ccccc2C1	0.5	55*	13	/	0.9
CCSC1=NC2(CCCCC2)Nc2sc3c(c21)CCCC3	0.4	63*	74*	-1.3	0.3
CS(=O)(=O)Nc1ccc(C(=O)NCCSC2CCCCC2)cc1	1	-4	7	0.52	0.9
N#C/C(=C\c1cc([N+](=O)[O-])c(N2CCCCC2)cc1N1CCCCC1)c1nn(-c2ccccc2)c(N)c1C#N	0.3	69*	97*	-0.64	0
Cc1ccc(N2CC(C(=O)Nc3cccc(F)c3)CC2=O)cc1 (stereo unspecified)	0.4	55*	56*	-0.8	0.4
SMILES	CYP2C19 act	CYP2C19 inh	CYP2C9 inh	Cav32 inh	CYP2C9 act
Cc1cc(C)c(C#N)c(SCC(=O)N2CCCCC2)n1	0.5	54*	-36	1.5	1.4
Fc1ccc(Nc2nc(N3CCOCC3)c3ccccc3n2)cc1	0.2	76*	74*	-0.32	0.3
CCOC(=O)c1oc2ccccc2c1CSc1nnc(-c2ccco2)o1	0.9	14	69*	-3.9	0.3
Cc1cccc(Nc2nc(N3CCCC3)nc(N3CCCC3)n2)c1	0.9	5	16	-0.39	0.8
COC(=O)c1c(-c2ccc(Br)cc2)csc1NC(=O)Cc1ccc(OC)c(OC)c1	0.7	31	63*	-0.87	0.4
CC(C)(C)NC(=O)C1CCCN(S(=O)(=O)c2cccc3cccnc23)C1 (stereo unspecified)	0.6	37	-166	0.091	2.7*
CCCNC(=O)c1cccc(COCC(F)(F)C(F)F)c1	0.5	48	31	-0.29	0.7
Cc1ccc2ccccc2c1COC(=O)c1nonc1N	0.7	32	24	-3.4	0.8
Nc1ncnc2nc(N3CCN(C(=O)c4ccccc4)CC3)[nH]c12	0.7	31	21	0.39	0.8
COc1ccccc1C(=O)OCn1nnc2ccccc2c1=O	/	/	/	0.055	/
CSc1n[nH]c(-c2sccc2OCc2ccc(C)cc2)n1	0.2	83*	58*	-3.7*	0.4
CCn1c(SCC(=O)Nc2nc(-c3ccccc3)cs2)nnc1-c1ccccc1	0.1	94*	96*	-3.1	0
CCOc1ccc(NC(=O)Cn2nnc(C(=O)NCc3ccccc3OC)c2N)cc1	0.9	12	-113	0.46	2.1*
CCn1c(COc2ccc(C)cc2)nnc1SCc1ccc(C#N)cc1	1	3	18	-1.1	0.8
O=C(CSc1nc2cc(Cl)ccc2s1)c1cc2ccccc2o1	1.1	-7	6	/	0.9
CCCC[C@@H]1CNC(=S)N1CCc1cccc2ccccc12	/	/	/	-1.4	/
COc1ccc(OC)c(C(=O)CN2CCN(S(=O)(=O)c3ccc(Br)cc3)CC2)c1	0.2	83*	58*	/	0.4
COC(=O)C1CSC(C(=O)OC)N1C(=O)Nc1ccc(Cl)cc1 (stereo unspecified)	0.3	69*	12	0.074	0.9
COc1ccc(C(=O)CC(Nc2ccc([N+](=O)[O-])cc2)c2ccc(OC)cc2)cc1 (stereo unspecified)	0.6	43	68*	-0.67	0.3
CCCCNC(=O)c1cc2c(=O)n3cccc(C)c3nc2n(CCN2CCOCC2)c1=N	1.1	-6	9	/	0.9
Cc1noc(C)c1COC(=O)c1cccc(S(=O)(=O)N2c3ccccc3CC2C)c1 (stereo unspecified)	0.4	59*	80*	-1.9	0.2
COc1cc(C(=O)Nc2ccc(S(=O)(=O)Nc3cc(C)on3)cc2)cc(OC)c1OC	1.1	-13	-8	-0.033	1.1
Cc1ccccc1N1CCN(CCCN2C(=O)CC(=C(c3ccccc3)c3ccccc3)C2=O)CC1	0.3	73*	50*	-3.6	0.5
CC1CCCCC1NC(=O)CN1C(=O)NC(C)(c2ccc(OC(F)F)cc2)C1=O (stereo unspecified)	0.9	6	2	-1.6	1
CNC(=S)N1C2CCC1CC(NC(=O)NC13CC4CC(CC(C4)C1)C3)C2 (stereo unspecified)	1	-2	-14	-0.13	1.1
Cc1cc(C)c2[nH]c(=O)c(C(c3nnnn3Cc3ccc4c(c3)OCO4)N3CCC(C)CC3)cc2c1 (stereo unspecified)	/	/	/	-0.033	/
O=C(CSc1ncn[nH]1)Nc1ccccc1Sc1ccc(Cl)cc1	0	98*	93*	-3.9	0.1
COc1cc(NC(=O)CSc2nccc(C)n2)c(C(=O)O)cc1OC	1	-5	2	-0.18	1

Bioassay records deposited in PubChem by several laboratories.
